Inconclusive results are not listed. Active and inactive are the calls of the source. How the source made its calls, unless noted: active means hit-call score of the fitted dose curve at least 0.9, where 1 is the maximum; inactive means score below 0.9.
What was measured:
[1] = target: Nuclear respiratory factor 1 (Homo sapiens) (UniProt Q16656); experiment: ATG_NRF1_CIS: Attagene CIS-FACTORIAL HepG2 Assay for human Nuclear Respiratory Factor 1 (NRF1) Orphan Gene (AID 2282987); conditions: HepG2 NRF1 cis-element reporter, Attagene multiplex; actives raise or lower the signal
Sequence of Nuclear respiratory factor 1 (Homo sapiens) (Q16656 whole entry, looked up): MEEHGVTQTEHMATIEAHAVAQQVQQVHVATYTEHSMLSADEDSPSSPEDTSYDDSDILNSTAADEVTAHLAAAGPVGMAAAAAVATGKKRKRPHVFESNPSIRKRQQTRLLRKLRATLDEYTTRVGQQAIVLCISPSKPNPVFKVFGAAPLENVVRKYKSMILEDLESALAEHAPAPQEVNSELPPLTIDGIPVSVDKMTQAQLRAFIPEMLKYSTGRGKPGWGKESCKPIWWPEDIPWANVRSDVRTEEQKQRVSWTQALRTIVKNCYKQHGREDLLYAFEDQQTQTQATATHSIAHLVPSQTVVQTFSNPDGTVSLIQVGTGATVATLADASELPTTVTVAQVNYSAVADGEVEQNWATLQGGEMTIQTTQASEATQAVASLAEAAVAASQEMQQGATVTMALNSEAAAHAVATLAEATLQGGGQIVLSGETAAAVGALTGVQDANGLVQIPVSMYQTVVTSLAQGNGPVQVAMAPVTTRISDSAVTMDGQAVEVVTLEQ
Outline: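 Endogenous NRF1-driven reporter transcription in transfected HepG2 cells after 24 h treatment. Readout: RT-PCR products, 6-FAM labelled and resolved by capillary electrophoresis; changes fitted both directions relative to DMSO.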

[2] = ATG_NFI_CIS: Attagene CIS-FACTORIAL HepG2 Assay for human Nuclear Factor I (NFI) (AID 2282989); conditions: HepG2 cis-regulatory reporter, NFI response element transcription; actives raise or lower the signal
Outline: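 Transient MRTU transfection of HepG2 → 24 h chemical dosing → total RNA, oligo(dT) RT → PCR, 6-FAM primer extension, HpaI cut → capillary electrophoresis. Endpoint fitted bidirectionally relative to DMSO.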

[3] = target: Myc proto-oncogene protein (Homo sapiens) (UniProt P01106); experiment: ATG_Myc_CIS: Attagene CIS-FACTORIAL HepG2 Assay for human Myelocytomatosis (Myc) Proto-Oncogene Transcription Factor (AID 2282990); conditions: HepG2, Attagene cis-reporter transcription factor activity; actives raise or lower the signal
Sequence of Myc proto-oncogene protein (Homo sapiens) (P01106 whole entry, looked up): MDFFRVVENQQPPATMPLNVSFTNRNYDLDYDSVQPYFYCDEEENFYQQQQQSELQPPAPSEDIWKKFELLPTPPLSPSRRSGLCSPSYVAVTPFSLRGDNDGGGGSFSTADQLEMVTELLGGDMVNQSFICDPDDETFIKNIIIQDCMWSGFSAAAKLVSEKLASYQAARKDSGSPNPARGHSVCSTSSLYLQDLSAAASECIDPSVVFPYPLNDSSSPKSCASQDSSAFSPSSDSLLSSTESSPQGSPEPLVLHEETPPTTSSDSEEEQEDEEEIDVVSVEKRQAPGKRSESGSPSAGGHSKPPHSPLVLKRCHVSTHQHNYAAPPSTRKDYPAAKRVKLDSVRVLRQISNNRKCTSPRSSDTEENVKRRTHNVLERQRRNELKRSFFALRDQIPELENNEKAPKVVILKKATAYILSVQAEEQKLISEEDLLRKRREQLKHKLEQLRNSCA
Outline: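 Multiplexed cis-reporter transcription in HepG2 cells after 24 h chemical treatment. Reporter mRNA measured by RT-PCR and capillary electrophoresis fluorescence; activity fitted bidirectionally against DMSO control.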

[4] = ATG_NF_kB_CIS: Attagene CIS-FACTORIAL HepG2 Assay for human Nuclear Factor Kappa B (NF-kB) (AID 2282991); conditions: HepG2 Attagene cis-factorial NF-kB reporter mRNA; actives raise or lower the signal
Outline: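 Readout is reporter transcript level, gain or loss versus DMSO, measured 24 h post-dose via RT-PCR, fluorescent labelling and capillary electrophoresis. Human HepG2 liver cells carried transiently transfected CIS reporter constructs reflecting endogenous factors.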

[5] = ATG_NRF2_ARE_CIS: Attagene CIS-FACTORIAL HepG2 Assay for human Nuclear Factor Erythroid 2 Related Factor 2 (NFR2) response to Antioxidant Response Elements (ARE) (AID 2282992); conditions: HepG2 Attagene ARE/NRF2 reporter, transcription factor activity; actives raise or lower the signal
Outline: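 Cis-factorial assay: transfected HepG2 reporter library, 24 h dosing, mRNA readout via RT-PCR/CE; DMSO-referenced bidirectional analysis.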

[6] = ATG_Oct_MLP_CIS: Attagene CIS-FACTORIAL HepG2 Assay for human Octamer-Binding Transcription Factor (Oct) (AID 2282993); conditions: HepG2 Attagene cis-factorial Oct reporter, mRNA; actives raise or lower the signal
Outline: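 Transient MRTU transfection of HepG2 → 24 h compound treatment → RNA isolation, reverse transcription, PCR → 6-FAM primer extension, HpaI digest → capillary electrophoresis. Activity fitted both directions against DMSO.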

[7] = target: Cellular tumor antigen p53 (Homo sapiens) (UniProt P04637); experiment: ATG_p53_CIS: Attagene CIS-FACTORIAL HepG2 Assay for human p53 Transcription Factor (AID 2282994); conditions: HepG2 p53 cis-element reporter, Attagene mRNA; actives raise or lower the signal
Sequence of Cellular tumor antigen p53 (Homo sapiens) (P04637 whole entry, looked up): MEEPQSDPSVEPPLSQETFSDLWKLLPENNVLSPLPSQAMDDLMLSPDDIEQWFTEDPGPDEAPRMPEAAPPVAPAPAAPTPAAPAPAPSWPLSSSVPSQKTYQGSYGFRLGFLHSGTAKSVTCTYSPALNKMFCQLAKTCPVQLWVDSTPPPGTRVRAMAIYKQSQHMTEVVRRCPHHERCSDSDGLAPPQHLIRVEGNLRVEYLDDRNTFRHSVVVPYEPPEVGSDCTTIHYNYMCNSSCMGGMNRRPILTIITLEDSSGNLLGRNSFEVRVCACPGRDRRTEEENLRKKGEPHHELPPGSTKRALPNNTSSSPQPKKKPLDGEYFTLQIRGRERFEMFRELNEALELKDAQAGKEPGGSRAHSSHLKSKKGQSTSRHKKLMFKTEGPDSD
Outline: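 Using HepG2 hepatoma cells carrying cis-acting multiplexed reporters, mRNA induction is detected after a 24 h exposure. Gain- and loss-of-signal responses are fitted relative to DMSO-treated cells.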

[8] = target: human Peroxisome Proliferator-activated Receptor delta (PPARd), PPARD (gene 5467) (UniProt Q03181); experiment: ATG_PPARd_TRANS: Attagene TRANS-FACTORIAL HepG2 Assay for human Peroxisome Proliferator-activated Receptor delta (PPARd) (AID 2283002; active means hit-call score of the fitted dose curve at least 0.9, where 1 is the maximum)
Sequence of human Peroxisome Proliferator-activated Receptor delta (PPARd), PPARD (gene 5467) (Q03181 whole entry, looked up, the tested form may be a part): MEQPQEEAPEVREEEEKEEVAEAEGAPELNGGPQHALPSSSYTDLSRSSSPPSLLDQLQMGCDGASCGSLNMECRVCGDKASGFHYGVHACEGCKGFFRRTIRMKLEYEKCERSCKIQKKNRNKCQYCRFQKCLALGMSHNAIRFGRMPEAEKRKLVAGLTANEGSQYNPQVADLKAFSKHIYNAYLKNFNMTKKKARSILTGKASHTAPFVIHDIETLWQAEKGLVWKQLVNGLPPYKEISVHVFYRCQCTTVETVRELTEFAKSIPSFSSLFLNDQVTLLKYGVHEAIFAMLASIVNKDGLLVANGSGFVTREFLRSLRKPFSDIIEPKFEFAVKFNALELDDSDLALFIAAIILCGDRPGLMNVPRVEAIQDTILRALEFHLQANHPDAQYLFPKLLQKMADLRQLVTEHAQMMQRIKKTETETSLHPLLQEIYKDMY
Outline: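 Multiplexed trans-activation format: HepG2 liver cells expressing exogenous NR-Gal4 chimeras and GAL4-UAS reporters were exposed for 24 h. Reporter mRNA was detected by RT-PCR with capillary electrophoresis fluorescence; activity fitted as gain of signal relative to DMSO.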

[9] = target: Peroxisome proliferator-activated receptor gamma (Homo sapiens) (UniProt P37231); experiment: ATG_PPARg_TRANS: Attagene TRANS-FACTORIAL HepG2 Assay for human Peroxisome Proliferator-activated Receptor-gamma (PPARg) (AID 2283007; active means hit-call score of the fitted dose curve at least 0.9, where 1 is the maximum)
Sequence of Peroxisome proliferator-activated receptor gamma (Homo sapiens) (P37231 whole entry, looked up, the tested form may be a part): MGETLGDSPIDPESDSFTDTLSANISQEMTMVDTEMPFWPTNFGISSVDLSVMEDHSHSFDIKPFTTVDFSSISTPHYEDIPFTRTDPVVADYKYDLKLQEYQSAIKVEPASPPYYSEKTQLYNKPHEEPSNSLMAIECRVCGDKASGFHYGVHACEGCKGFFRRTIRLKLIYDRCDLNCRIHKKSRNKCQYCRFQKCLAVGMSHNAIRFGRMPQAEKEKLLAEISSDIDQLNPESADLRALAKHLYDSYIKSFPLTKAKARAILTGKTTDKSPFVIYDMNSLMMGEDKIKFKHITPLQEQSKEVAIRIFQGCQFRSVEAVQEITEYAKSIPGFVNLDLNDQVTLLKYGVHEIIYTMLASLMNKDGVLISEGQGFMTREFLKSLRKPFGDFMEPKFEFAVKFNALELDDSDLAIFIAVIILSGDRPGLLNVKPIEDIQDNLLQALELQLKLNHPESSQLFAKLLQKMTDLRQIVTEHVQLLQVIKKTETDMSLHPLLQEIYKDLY
Outline: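 After 24 h of chemical exposure, transfected HepG2 cells carrying PPARγ-Gal4 chimera reporter constructs are lysed for RNA. Reporter transcripts are measured by RT-PCR and capillary electrophoresis with fluorescent labelling, and gain of signal is fitted versus DMSO.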

[10] = target: Nuclear receptor subfamily 1 group I member 2 (Homo sapiens) (UniProt O75469); experiment: ATG_PXR_TRANS: Attagene TRANS-FACTORIAL HepG2 Assay for human Pregnane X Receptor (PXR) (AID 2283008; active means hit-call score of the fitted dose curve at least 0.9, where 1 is the maximum)
Sequence of Nuclear receptor subfamily 1 group I member 2 (Homo sapiens) (O75469 whole entry, looked up, the tested form may be a part): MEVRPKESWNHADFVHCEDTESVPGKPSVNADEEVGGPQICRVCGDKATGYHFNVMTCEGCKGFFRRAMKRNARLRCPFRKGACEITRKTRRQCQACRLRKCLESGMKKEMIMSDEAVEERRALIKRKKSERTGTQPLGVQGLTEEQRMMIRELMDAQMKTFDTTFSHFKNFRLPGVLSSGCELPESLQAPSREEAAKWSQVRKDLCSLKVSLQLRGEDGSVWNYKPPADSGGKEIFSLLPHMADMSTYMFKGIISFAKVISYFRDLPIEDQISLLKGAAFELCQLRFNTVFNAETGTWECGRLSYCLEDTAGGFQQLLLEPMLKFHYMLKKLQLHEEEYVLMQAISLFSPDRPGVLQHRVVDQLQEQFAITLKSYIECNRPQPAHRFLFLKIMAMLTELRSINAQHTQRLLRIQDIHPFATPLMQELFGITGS
Outline: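 Fluorescence intensity of FAM-labelled, HpaI-digested reporter amplicons, separated by capillary electrophoresis, quantifies induction. HepG2 cells with PXR-Gal4 trans-reporter system were exposed 24 h; DMSO defines baseline.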

[11] = target: human Retinoic Acid Receptor gamma (RARg), RARG (gene 5916) (UniProt P13631); experiment: ATG_RARg_TRANS: Attagene TRANS-FACTORIAL HepG2 Assay for human Retinoic Acid Receptor gamma (RARg) (AID 2283009; active means hit-call score of the fitted dose curve at least 0.9, where 1 is the maximum)
Sequence of human Retinoic Acid Receptor gamma (RARg), RARG (gene 5916) (P13631 whole entry, looked up, the tested form may be a part): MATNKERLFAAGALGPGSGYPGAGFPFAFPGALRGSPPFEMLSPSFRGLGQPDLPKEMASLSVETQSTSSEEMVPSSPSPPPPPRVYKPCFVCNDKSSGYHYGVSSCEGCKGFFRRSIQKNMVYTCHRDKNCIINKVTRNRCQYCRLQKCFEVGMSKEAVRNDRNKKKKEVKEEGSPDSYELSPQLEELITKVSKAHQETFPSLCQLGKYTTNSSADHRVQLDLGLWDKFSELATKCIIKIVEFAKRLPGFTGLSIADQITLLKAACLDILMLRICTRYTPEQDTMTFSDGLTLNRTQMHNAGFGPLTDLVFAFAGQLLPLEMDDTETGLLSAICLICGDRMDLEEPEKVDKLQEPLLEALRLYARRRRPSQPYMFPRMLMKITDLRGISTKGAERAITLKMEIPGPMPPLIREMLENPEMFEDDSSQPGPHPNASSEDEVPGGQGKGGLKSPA
Outline: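 HepG2 transiently transfected with GAL4-UAS reporter units and chimeric NR-Gal4 constructs; 24 h compound exposure. Reporter mRNA quantified by RT-PCR, FAM labeling, HpaI digestion and capillary electrophoresis; gain-of-signal versus DMSO.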

[12] = target: human Peroxisome Proliferator-activated Receptor alpha (PPARa), PPARA (gene 5465) (UniProt Q07869); experiment: ATG_PPARa_TRANS: Attagene TRANS-FACTORIAL HepG2 Assay for human Peroxisome Proliferator-activated Receptor alpha (PPARa) (AID 2283001; active means hit-call score of the fitted dose curve at least 0.9, where 1 is the maximum)
Sequence of human Peroxisome Proliferator-activated Receptor alpha (PPARa), PPARA (gene 5465) (Q07869 whole entry, looked up, the tested form may be a part): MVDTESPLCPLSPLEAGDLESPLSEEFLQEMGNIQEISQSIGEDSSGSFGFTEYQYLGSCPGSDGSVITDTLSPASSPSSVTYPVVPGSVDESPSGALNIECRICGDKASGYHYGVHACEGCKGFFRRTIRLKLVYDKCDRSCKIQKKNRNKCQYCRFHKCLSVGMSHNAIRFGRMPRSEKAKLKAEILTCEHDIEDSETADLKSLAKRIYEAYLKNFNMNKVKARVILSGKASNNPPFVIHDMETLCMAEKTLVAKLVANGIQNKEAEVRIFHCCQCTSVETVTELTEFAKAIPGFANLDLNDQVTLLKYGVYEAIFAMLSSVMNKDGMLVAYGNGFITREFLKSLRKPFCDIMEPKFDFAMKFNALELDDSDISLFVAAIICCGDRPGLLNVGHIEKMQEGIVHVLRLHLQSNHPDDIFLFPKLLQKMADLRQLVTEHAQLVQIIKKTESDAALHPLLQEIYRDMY
Outline: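 Gain-of-signal endpoint: reporter mRNA induction relative to DMSO, detected by fluorescent RT-PCR and capillary electrophoresis. HepG2 cells transiently carried GAL4-UAS-driven reporter units plus NR-Gal4 fusion; exposure lasted 24 h.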

[13] = target: human Retinoic Acid Receptor beta (RARb), RARB (gene 5915) (UniProt P10826); experiment: ATG_RARb_TRANS: Attagene TRANS-FACTORIAL HepG2 Assay for human Retinoic Acid Receptor beta (AID 2283004; active means hit-call score of the fitted dose curve at least 0.9, where 1 is the maximum)
Sequence of human Retinoic Acid Receptor beta (RARb), RARB (gene 5915) (P10826 whole entry, looked up, the tested form may be a part): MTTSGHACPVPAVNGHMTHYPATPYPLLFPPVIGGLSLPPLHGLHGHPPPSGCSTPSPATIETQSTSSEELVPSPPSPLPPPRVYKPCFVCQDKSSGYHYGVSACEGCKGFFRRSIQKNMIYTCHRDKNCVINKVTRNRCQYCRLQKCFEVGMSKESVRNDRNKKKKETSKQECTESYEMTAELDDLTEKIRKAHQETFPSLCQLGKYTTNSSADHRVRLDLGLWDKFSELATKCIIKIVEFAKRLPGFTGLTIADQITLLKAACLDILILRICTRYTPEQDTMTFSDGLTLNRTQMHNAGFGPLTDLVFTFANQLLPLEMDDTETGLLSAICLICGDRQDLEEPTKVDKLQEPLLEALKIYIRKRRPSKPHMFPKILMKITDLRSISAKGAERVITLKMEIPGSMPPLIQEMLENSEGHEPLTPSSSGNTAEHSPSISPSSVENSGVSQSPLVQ
Outline: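 Fluorescent capillary-electrophoresis detection of GAL4-UAS reporter mRNA defines the endpoint, with induction over DMSO-treated wells scored as activity. Transiently transfected human hepatoma HepG2 cells expressing exogenous NR–Gal4 proteins are exposed to test chemicals for 24 h.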

[14] = target: Retinoic acid receptor alpha (Homo sapiens) (UniProt P10276); experiment: ATG_RARa_TRANS: Attagene TRANS-FACTORIAL HepG2 Assay for human Retinoic Acid Receptor alpha (RARa) (AID 2283005; active means hit-call score of the fitted dose curve at least 0.9, where 1 is the maximum)
Sequence of Retinoic acid receptor alpha (Homo sapiens) (P10276 whole entry, looked up, the tested form may be a part): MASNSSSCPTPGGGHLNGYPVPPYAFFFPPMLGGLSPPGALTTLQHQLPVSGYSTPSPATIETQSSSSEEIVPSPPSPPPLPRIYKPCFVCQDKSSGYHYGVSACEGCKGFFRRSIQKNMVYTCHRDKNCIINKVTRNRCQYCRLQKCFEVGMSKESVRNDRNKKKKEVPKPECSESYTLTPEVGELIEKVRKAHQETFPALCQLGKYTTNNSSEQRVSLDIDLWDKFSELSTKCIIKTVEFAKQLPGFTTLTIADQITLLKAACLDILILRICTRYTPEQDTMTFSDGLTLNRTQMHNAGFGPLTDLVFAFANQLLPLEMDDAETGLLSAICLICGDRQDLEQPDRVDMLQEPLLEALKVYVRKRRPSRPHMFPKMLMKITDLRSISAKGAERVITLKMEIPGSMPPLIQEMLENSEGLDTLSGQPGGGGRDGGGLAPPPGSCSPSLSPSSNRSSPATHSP
Outline: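 HepG2 cells transiently transfected with multiple reporter units expressing chimeric RARα-GAL4 fusion, with GAL4-UAS-driven reporters. After 24 h compound exposure, reporter mRNA induction quantified by RT-PCR and capillary electrophoresis with fluorescent labeling; gain-of-signal fitted relative to DMSO control.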

Row | Structure (SMILES) | outcome [1] | outcome [2] | outcome [3] | outcome [4] | AC50 [5] | outcome [6] | outcome [7] | outcome [8] | outcome [9] | AC50 [10] | outcome [11] | outcome [5] | outcome [12] | outcome [10] | outcome [13] | outcome [14] | AC50 [9]
1 | Nc1c(Br)cc([N+](=O)[O-])cc1Br | inactive | inactive | inactive | inactive | 27.4 µM (active) | inactive | inactive | inactive | inactive | 26.8 µM (active) | inactive |  |  |  |  |  | 
2 | CN(N=O)C(=O)N[C@@H]1[C@@H](O)[C@H](O)[C@@H](CO)O[C@@H]1O | inactive | inactive | inactive |  |  | inactive | inactive |  |  |  | inactive | inactive | inactive | inactive |  |  | 
3 | CCOCOCC | inactive | inactive | inactive | inactive |  | inactive | inactive | inactive | inactive |  | inactive | inactive |  |  | inactive | inactive | 
4 | O=C(c1ccccc1)c1ccc(Cl)cc1 | inactive | inactive | inactive | inactive | 132 µM (active) | inactive | inactive | inactive |  | 37.1 µM (active) |  |  |  |  |  |  | 51.6 µM (active)
5 | CC(C)(C)c1cc(Cc2cc(C(C)(C)C)c(O)c(C(C)(C)C)c2)cc(C(C)(C)C)c1O | inactive | inactive | inactive | inactive |  | inactive |  |  | inactive | 0.631 µM (active) | inactive | inactive |  |  | inactive | inactive | 
6 | CCCCOC(=O)[C@H](C)O | inactive | inactive | inactive | inactive |  | inactive | inactive | inactive | inactive |  |  | inactive |  |  |  | inactive | 
7 | O=C1OC(=O)c2ccc3c4c(ccc1c24)C(=O)OC3=O | inactive | inactive | inactive | inactive |  | inactive | inactive | inactive | inactive |  |  | inactive |  | inactive |  |  | 
